Among all 300,000 compounds or so, about 37,000 (12%) were called active. No stated cut-off is given here; in the data, active means max response mostly above about 13% (no sharp cut-off); inactive means mostly below about 14%. The full list was thinned out, with actives kept by preference.
test: Cycloheximide Counterscreen for Small Molecule Inhibitors of Shiga Toxin; conditions: cell reporter, cycloheximide protein synthesis inhibition counterscreen; hits give high values; further: read at 38.3 µM for the half of the compounds with a filed dose; 0% is about no effect

SMILES	max response
Cc1cc(S(=O)(=O)N2CCOCC2)ccc1OCC(=O)N1CCOCC1	0.946% (inactive)
CC(CCc1ccccc1)NC(=O)c1cnc(Cl)c(Cl)c1 (configuration not stated)	-1.25% (inactive)
O=C(NCc1ccc(Cl)c(Cl)c1)c1cccnc1	-2.41% (inactive)
Cc1ccc(OCC(=O)Nc2ccc(-c3nc4ncccc4o3)cc2)cc1	-0.121% (inactive)
CCOC(=O)N1CCN(C(=O)CNC(=O)Cc2ccc(Cl)cc2)CC1	-1.82% (inactive)
Clc1ccc(-c2cc(-c3ccccn3)on2)c(Cl)c1	29.5% (active)
O=c1[nH]c(-c2cccs2)nc2ccccc12	20% (inactive)
O=C(c1ccco1)N1CCN(C(=O)c2ccc(COc3ccc(F)cc3)o2)CC1	-1.31% (inactive)
CC(C)n1c(CN2CCN(Cc3ccccc3)CC2)nc2ccccc21	-2.09% (inactive)
COc1ccc(N(CC(=O)NC2CCCCC2)C(=O)CNC(=O)c2ccco2)c(OC)c1	1.11% (inactive)
Cc1ccc(NC(=S)NCCN2CCOCC2)cc1	-2.44% (inactive)
CO/N=C/c1cn(-c2ccc(Cl)cc2)nn1	24.4% (active)
O=C(/C=C/c1ccccc1[N+](=O)[O-])OC1CCCCC1=O (configuration not stated)	-0.626% (inactive)
CCN(CC)CCCNC(=O)c1ccc2c(=O)n(Cc3ccc4c(c3)OCO4)c(=S)[nH]c2c1	5.61% (inactive)
COc1ccc(CC(=O)Nc2cc(S(=O)(=O)N3CCCCC3)ccc2N2CCN(C)CC2)cc1	-2.16% (inactive)
Cc1ccc(CN2CCN(c3ncccn3)CC2)c(C)c1	1.42% (inactive)
Cc1nn(-c2ccccc2)c(Cl)c1/C=N/NC(=O)c1nn(C)cc1[N+](=O)[O-]	30.2% (active)
COc1ccc(/C=C2\N=C3CCCN3C2=O)cc1	39.3% (active)
COC(=O)CN1C(=O)[C@H]2[C@@H](/C=C/c3ccccc3)N3C(=O)CN(CC4CC4)C(=O)[C@@]3(Cc3ccccc3)[C@H]2C1=O	0.35% (inactive)
CCOc1ccccc1N1CCN(C(=S)Nc2ccc(S(N)(=O)=O)cc2)CC1	-1.52% (inactive)
CCCOc1ccc(/C(O)=C2/C(=O)C(=O)N(CCN(C)C)C2c2ccc(OC)c(OC)c2)cc1 (configuration not stated)	5.75% (inactive)

SMILES	max response
Cc1ccc(NS(=O)(=O)c2ccc(-c3ccc(=O)[nH]n3)o2)c(C)c1	-1.58% (inactive)
COc1ccc(C(=O)C2CCCN(Cc3cccn3-c3ccccn3)C2)c(C)c1 (configuration not stated)	-2.02% (inactive)
CC(=O)N1CC[n+]2c(-c3ccc([N+](=O)[O-])cc3)csc21	6.33% (inactive)
CC(C)(C)N(Cc1ccccc1)C(=O)c1ccncc1	-0.936% (inactive)
CSc1ccc(C#N)cc1NC(=O)c1cccc(Cl)c1	-1.93% (inactive)
COc1nc(-c2ccc(Cl)cc2)ccc1-c1noc(-c2cccs2)n1	-1.17% (inactive)
Cc1ccc(-c2nnc(-n3nnc4ccccc43)c3ccccc23)cc1	9.11% (inactive)
O=C(NC1=NCCS1)[C@H](Cc1ccccc1)N1C(=O)c2ccccc2C1=O	-2.74% (inactive)
Cc1cc(OCCN2CCCC2)cc(C(C)C)c1	-2.45% (inactive)
COCC1CCN(C(=O)C2CCC(=O)N(CC3CCCCC3)C2)CC1 (configuration not stated)	-2.01% (inactive)
CCC(=O)c1ccc(OCC(O)Cn2nc(C)c(C(C)=O)c2C)cc1 (configuration not stated)	-6.71% (inactive)
Cc1nn(C(=O)c2ccoc2C)c(N)c1-c1ccccc1	53.9% (active)
CCCCCC(=O)Nc1ccc(-c2cn3cccnc3n2)cc1	25.3% (active)
O=C(c1ccco1)N1CCN=C1SCc1cccc(Cl)c1	-6.49% (inactive)
COc1ccc(NC(=O)NCCN2CCN(c3ccc(C)cc3)CC2)c(Cl)c1	-1.67% (inactive)
Cc1cc(C(=O)OCC(=O)Nc2nccs2)c2ccccc2n1	-4.23% (inactive)
CC(C)c1cc(NCc2ccccn2)n2c(nc3ccccc32)c1C#N	9.39% (inactive)
O=C(Nc1cccc2ccccc12)N1CCN(Cc2ccc3c(c2)OCO3)CC1	-0.788% (inactive)
COc1cccc(/C=N/NC(=O)c2[nH]nc3c2CCc2ccccc2-3)c1O	6.14% (inactive)
CN(CC(=O)Nc1ccccc1C(F)(F)F)C(=O)Cc1ccccc1F	-1.32% (inactive)
COC(=O)CCc1sc(Nc2ccc(Br)cc2)nc1-c1ccc(OC)cc1	11.1% (inactive)

SMILES	max response
Cc1nonc1C1CCCN1Cc1nc(-c2ccc(F)cc2F)oc1C (configuration not stated)	6.22% (inactive)
O=C(c1c(F)cccc1F)N1CCN(S(=O)(=O)c2ccc3c(c2)OCCO3)CC1	13.2% (inactive)
CC(=O)Oc1ccc(C)cc1N1C(=O)c2ccc(C(=O)O)cc2C1=O	6.31% (inactive)
COc1ccccc1NC(=O)COc1ccc(C(=O)OCC(=O)N(C(C)C)C(C)C)cc1OC	-3.62% (inactive)
Cc1ccc(C(=O)Nc2cccc3ncccc23)cc1[N+](=O)[O-]	9.95% (inactive)
C/C(CC(=O)NC(C)(C)C)=N\NC(=O)c1ccco1	40.4% (active)
O=C(CN1C(=O)CSC1=O)N1CCCC(Nc2ccc(F)cc2)C1 (configuration not stated)	-1.37% (inactive)
COC(=O)c1ccc(NC(=O)CSc2nnc(C3CC3)n2C)cc1	-2.61% (inactive)
COc1ccc(N(CC(=O)Nc2cccc3ccccc23)S(C)(=O)=O)c(OC)c1	-1.55% (inactive)
Cc1ccc(C(=O)Oc2ccc(C(=S)N3CCOCC3)cc2)cc1	-3.19% (inactive)
O=C(CCc1ccccc1)NCc1cccnc1	1.47% (inactive)
CCn1nnnc1SCC(=O)c1ccc(C)cc1C	56.3% (active)
S=C(Nc1ccc2c(c1)OCO2)N1CCCC1	25.6% (active)
Cc1cccc(C(=O)N2CCN(S(=O)(=O)N3CCCCC3)CC2)c1	-2.15% (inactive)
CCOC(=O)N1CCN(Cc2nnc(-c3ccccc3Cl)o2)CC1	-1.64% (inactive)
COc1cc(C(=O)NCCOC(=O)c2cccc(N(C)C)c2)cc(OC)c1OC	-1.25% (inactive)
Cc1ccc(CS(=O)(=O)c2ncc(Cl)c(C(=O)Nc3nnc(C)s3)n2)cc1	66% (active)
Cc1cccc(C)c1N1C(=O)CN(Cc2ccccc2)C1=S	-2.32% (inactive)
COc1cc(CNCc2ccc3c(c2)OCO3)c([N+](=O)[O-])cc1OC	13.8% (active)
O=C(O)CN1CCN(C(c2ccccc2)c2ccccc2)CC1	-0.558% (inactive)

From PubChem BioAssay AID2314 (National Center for Advancing Translational Sciences (NCATS), 2010)
